Measurements as given in PubChem BioAssay AID1159580 (chemical genetic matrix, 2015).
Values joined by “and” are separate entries in the source; they are usually repeats but may differ in a detail not shown here. Equal values may be shown once. In all, about 5,500 compounds went through this assay and about 2,000 (36%) were called active. Inconclusive results (about 18%) are left out. Rule as the data show it: active = normalized growth mostly below about 0.91 (no sharp cut-off); inconclusive = no clear call, values can overlap the other calls; inactive = mostly above about 0.92. The list shows a part of the results.

Assay: chemical genetic growth profiling, strain panel (AID 1159580);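 also: tested at 20 µM; growth read once vehicle control cultures reached saturation at 30 °C; 1 = growth at the plate median or of vehicle wells; lower values mean less growth of the strain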
Settings: S. cerevisiae deletion strains, growth OD

Measured: normalized growth

CCOC(=O)OC(C)OC(=O)C1N2C(=O)C(NC(=O)[C@H](N)c3ccccc3)C2SC1(C)C (some centres undefined)
inactive: locus YAL013W, strain DEP1, active compounds read low 0.98 | locus YAL021C, strain ccr4, active compounds read low 0.986 | locus YAL026C, strain drs2, active compounds read low 0.981 | locus YAL030W, strain snc1, active compounds read low 0.98 | locus YBL061C, strain skt5, active compounds read low 0.978 | locus YBR009C, strain hhf1, active compounds read low 0.992 | locus YBR021W, strain FUR4, active compounds read low 1.03 | locus YBR023C, strain chs3, active compounds read low 0.986 | locus YBR171W, strain sec66, active compounds read low 0.968 | locus YBR229C, strain ROT2, active compounds read low 0.961 | locus YBR231C, strain swc5, active compounds read low 0.987 | locus YBR279W, strain paf1, active compounds read low 0.989 | locus YCL011C, strain gbp2, active compounds read low 0.965 | locus YCL016C, strain dcc1, active compounds read low 0.993 | locus YCL029C, strain bik1, active compounds read low 0.988 | locus YCL061C, strain MRC1, active compounds read low 0.998 | locus YCL069W, strain vba3, active compounds read low 0.998 | locus YCR088W, strain abp1, active compounds read low 0.985 | locus YDL005C, strain med2, active compounds read low 0.983 | locus YDL035C, strain GPR1, active compounds read low 0.984 | locus YDL040C, strain nat1, active compounds read low 0.989 | locus YDL074C, strain BRE1, active compounds read low 0.917 | locus YDL101C, strain DUN1, active compounds read low 0.97 | locus YDL134C, strain PPH21, active compounds read low 0.998 | locus YDL185W, strain tfp1, active compounds read low 0.975 | locus YDL192W, strain arf1, active compounds read low 0.985 | locus YDR001C, strain nth1, active compounds read low 0.983 | locus YDR069C, strain doa4, active compounds read low 0.993 | locus YDR101C, strain arx1, active compounds read low 0.962 | locus YDR137W, strain rgp1, active compounds read low 0.994 | locus YDR159W, strain sac3, active compounds read low 1 | locus YDR162C, strain NBP2, active compounds read low 0.989 | locus YDR195W, strain ref2 0.985 | locus YDR297W, strain sur2, active compounds read low 0.977 | locus YDR318W, strain mcm21, active compounds read low 0.992 | locus YDR334W, strain swr1, active compounds read low 0.943 | locus YDR335W, strain msn5, active compounds read low 0.979 | locus YDR388W, active compounds read low 0.991 | locus YDR392W, strain spt3, active compounds read low 0.946 | locus YDR502C, strain sam2, active compounds read low 0.99 | locus YEL003W, strain gim4, active compounds read low 0.98 | locus YEL037C, strain rad23, active compounds read low 0.987 | locus YEL061C, strain CIN8 (second series), active compounds read low 0.984 | locus YEL061C, strain CIN8, active compounds read low 0.976 | locus YER015W, strain faa2, active compounds read low 0.981 | locus YER016W, strain bim1, active compounds read low 0.99 | locus YER110C, active compounds read low 0.982 | locus YER111C, strain swi4, active compounds read low 0.985 | locus YER155C, strain BEM2 (second series), active compounds read low 0.995 | locus YER155C, strain BEM2, active compounds read low 0.992 | locus YER167W, strain BCK2, active compounds read low 0.997 | locus YFR010W, strain ubp6, active compounds read low 0.977 | locus YGL078C, strain dbp3, active compounds read low 0.974 | locus YGL086W, strain mad1, active compounds read low 0.966 | locus YGL167C, strain pmr1, active compounds read low 0.991 | locus YGL173C, strain kem1, active compounds read low 0.975 | locus YGL227W, strain vid30, active compounds read low 0.993 | locus YGL240W, strain doc1, active compounds read low 0.984 | locus YGL248W, strain PDE1, active compounds read low 0.969 | locus YGL253W, strain hxk2, active compounds read low 0.971 | locus YGR135W, strain pre9, active compounds read low 1.04 | locus YGR252W, strain gcn5, active compounds read low 0.945 | locus YHR013C, strain ard1, active compounds read low 0.967 | locus YHR027C, strain rpn1, active compounds read low 0.963 | locus YHR030C, strain SLT2, active compounds read low 0.996 and 1.02 | locus YHR079C, strain IRE1 (second series), active compounds read low 0.993 | locus YHR079C, strain IRE1, active compounds read low 0.98 | locus YHR094C, strain hxt1, active compounds read low 0.984 | locus YHR129C, strain ARP1, active compounds read low 0.993 | locus YHR142W, strain chs7, active compounds read low 0.954 | locus YHR200W, strain rpn10, active compounds read low 0.997 | locus YIL066C, strain RNR3, active compounds read low 0.944 | locus YIL073C, strain SPO22, active compounds read low 0.966 | locus YIL125W, strain kgd1, active compounds read low 0.995 | locus YIR030C, strain dcg1, active compounds read low 0.986 | locus YJL092W, strain hpr5, active compounds read low 0.994 | locus YJL095W, strain BCK1 (second series), active compounds read low 0.994 | locus YJL095W, strain BCK1, active compounds read low 0.949 and 0.988 | locus YJL115W, strain asf1, active compounds read low 0.974 | locus YJL129C, strain trk1, active compounds read low 1.01 | locus YJL134W, strain LCB3, active compounds read low 0.992 | locus YJL154C, strain vps35, active compounds read low 0.989 | locus YJL164C, strain tpk1, active compounds read low 0.975 | locus YJL166W, strain qcr8, active compounds read low 0.971 | locus YJL168C, strain set2, active compounds read low 0.984 | locus YJL187C, strain SWE1 (second series), active compounds read low 0.935 | locus YJL187C, strain SWE1, active compounds read low 0.989 | locus YJR043C, strain POL32, active compounds read low 0.98 | locus YJR066W, strain TOR1, active compounds read low 0.966
